Shown are actives, neighbours in structure and some others; about 2% of the full set was active somewhere.
NPR1 activator: GC-A stimulated cGMP production enhancers – HEK293 GC-A cells, cGMP TR-FRET, EC30 ANP, primary screen. hit rate 0.14% among 370,000. 0% at EC30 ANP, 100% saturating ANP. Atrial natriuretic peptide receptor 1 (Homo sapiens), P16066. activation, % at 10 µM. AID 1671463, 2021; in the data active means activation above about 40%
APOBEC3A inh: APOBEC3A ssDNA deaminase inhibitors, primary screen, selectivity assay for APOBEC3G inhibitor project, biochemical, FAM/TAMRA oligo cleavage fluorescence. AID 493011, 2011. hit rate 0.41% among 330,000. recombinant A3A, FAM/TAMRA ssDNA deamination fluorescence. inhibition, % at 20 µM;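 active means at least 40% inhibition at 20 µM here, with at most 30% in a related deaminase screen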
Target sequence (P31941 whole entry, looked up): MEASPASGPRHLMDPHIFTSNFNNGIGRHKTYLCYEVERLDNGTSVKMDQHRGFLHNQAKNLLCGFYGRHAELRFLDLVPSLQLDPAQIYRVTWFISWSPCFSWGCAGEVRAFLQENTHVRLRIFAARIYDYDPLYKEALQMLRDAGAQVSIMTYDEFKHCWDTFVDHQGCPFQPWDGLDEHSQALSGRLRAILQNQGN
PfG6PD inh: PfG6PD enzyme inhibitors, primary screen, biochemical, fluorescence intensity, uHTS. inhibition, % at 20 µM. PfGluPho enzyme, NADPH resazurin-diaphorase fluorescence. hit rate 0.78% among 350,000;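 active means inhibition reaching at least a set limit at 20 µM in the primary screen, cut at about 59% in these data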
GC-B act: human GC-B receptor activators, primary screen, HEK293 GC-B cells, cGMP TR-FRET, EC30 CNP | Atrial natriuretic peptide receptor 2 (Homo sapiens), P20594 | 0% at EC30 CNP, 100% saturating CNP | activation, % at 10 µM | hit rate 0.11% among 370,000;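 active means activation at 10 µM reaching about 35% in either raw or pattern-adjusted values, limit read from the data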
APOBEC3G inh: APOBEC3G DNA deaminase inhibitors, primary screen, biochemical, fluorescence, single-stranded DNA substrate, uHTS | AID 493012, 2011 | inhibition, % at 20 µM | recombinant A3G, ssDNA deamination FAM/TAMRA fluorescence | DNA dC->dU-editing enzyme APOBEC-3G (Homo sapiens), Q9HC16 | hit rate 0.28% among 330,000;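 active means inhibition of at least 40% at 20 µM, with no more than 30% in the related APOBEC3A deaminase screen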
Target sequence (Q9HC16 whole entry, looked up): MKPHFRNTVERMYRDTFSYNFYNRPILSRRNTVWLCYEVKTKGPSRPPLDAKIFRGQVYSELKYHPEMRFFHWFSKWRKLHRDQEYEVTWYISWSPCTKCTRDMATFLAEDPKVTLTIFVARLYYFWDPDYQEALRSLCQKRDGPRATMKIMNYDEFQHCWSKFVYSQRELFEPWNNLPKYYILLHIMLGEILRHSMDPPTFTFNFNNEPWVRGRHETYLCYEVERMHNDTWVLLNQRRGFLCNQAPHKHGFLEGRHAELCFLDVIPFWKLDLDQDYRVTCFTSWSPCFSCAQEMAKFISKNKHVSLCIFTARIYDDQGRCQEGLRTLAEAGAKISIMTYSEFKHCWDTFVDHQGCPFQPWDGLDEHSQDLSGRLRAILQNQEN
Neddyl block: inhibitors of cullin neddylation, primary screen, biochemical, TR-FRET, uHTS, NAE and Ubc12. NEDD8-conjugating enzyme Ubc12 (Homo sapiens) + NEDD8-activating enzyme E1 regulatory …. inhibition, % at 25 µM. hit rate 0.58% among 360,000. AID 651699, 2012; in the data active means inhibition above about 36%
Neddyl conf: blockade of NEDD8 conjugation to cullin – biochemical, TR-FRET, single concentration, confirmation | shares compounds with Neddyl block | TR-FRET cullin neddylation biochemical assay | calls only at 25 µM | hit rate 13% among 1,800 | AID 652217, 2013; in the data active means inhibition above about 40%;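 further: neddylation substrate is the cullin 1 ring ligase complex with SKP2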
Each line names hits and unclear results; the compound was inactive in the other large screens (follow-up assays come after a bar, where shown).

CCOC(=O)CNC(=O)c1sc(NC(=O)c2ccccc2F)nc1C	Neddyl block 44.4 | Neddyl conf active
COc1cc(-c2cc(NC(C)=O)c3ncc(-c4ccc(C(C)=O)cc4)n3c2)cc(OC)c1OC	NPR1 activator 46.5, GC-B act 46.2, Neddyl block 41.9 (no result: APOBEC3A inh, PfG6PD inh, APOBEC3G inh) | Neddyl conf inactive
Cc1ccc(-c2cc3nc(-c4ccccc4)cc(N)n3n2)cc1	Neddyl block 44.5 | Neddyl conf inactive
CS(=O)(=O)Nc1cccc(C2=NN(C(=O)c3ccco3)C(c3ccco3)C2)c1 (stereo unspecified)	none
O=C(CSc1nc2ccccc2nc1N1CCCCC1)N1CCN(S(=O)(=O)c2cc(Cl)ccc2Cl)CC1	none (no result: APOBEC3A inh, PfG6PD inh, APOBEC3G inh, Neddyl block)
COc1ccc(C(CC(=O)N2CCN(c3ccccc3)CC2)c2c(OC)cc(OC)c3ccc(=O)oc23)cc1 (stereo unspecified)	Neddyl block 33.3 | Neddyl conf inactive
CCCOc1ccc(C(=O)N2CCC(Oc3cccnc3)CC2)cc1	none (no result: APOBEC3A inh, PfG6PD inh, APOBEC3G inh, Neddyl block)
COCCNC(=O)/C(C#N)=C/c1c(N2CCN(c3ccccc3)CC2)nc2c(C)cccn2c1=O	Neddyl block 58.4 | Neddyl conf inactive
CCS(=O)(=O)Nc1ccc(C2=NN(C(=O)c3ccco3)C(c3cccs3)C2)cc1 (stereo unspecified)	Neddyl block 42.3 | Neddyl conf inactive
C=CCn1cc(-c2cccc(Cl)c2)cc(C#N)c1=O	Neddyl block 41.1 | Neddyl conf inactive
CC(=O)Nc1cc(-c2ccc(C(=O)N3CCOCC3)cc2)cn2c(-c3ccc(S(C)(=O)=O)cc3)cnc12	Neddyl block 45.0 (no result: APOBEC3A inh, PfG6PD inh, APOBEC3G inh) | Neddyl conf inactive
CCOC(=O)[C@@]12CN(C(=O)OC(C)(C)C)CC=C1N(Cc1ccc(OC)cc1)C(=O)[C@H]2CC(=O)NCC12CC3CC(CC(C3)C1)C2	none (no result: APOBEC3A inh, PfG6PD inh, APOBEC3G inh, Neddyl block)
CCOC(=O)C1=C(C)NC(C)=C(C(=O)OCC)C1C(=O)OCC(=O)NC(C)c1ccccc1 (stereo unspecified)	Neddyl block 45.1
COc1ccc(N2CCN(CCCNC(=O)Cc3ccc(C(F)(F)F)cc3)CC2)cc1	none (no result: APOBEC3A inh, PfG6PD inh, APOBEC3G inh, Neddyl block)
Clc1ccc2[nH]c3c(NCCCN4CCOCC4)ncnc3c2c1	Neddyl block 38.1 | Neddyl conf inactive
C[C@H]1[C@H](NC(=O)c2cccc(C(F)(F)F)c2)CC[C@@]23CCCN2C(=O)CCC[C@@H]13	none (no result: APOBEC3A inh, PfG6PD inh, APOBEC3G inh, Neddyl block)
O=C(CSc1nnc(Cc2cccs2)n1-c1ccccc1)Nc1ccccc1-c1ccccc1	none (no result: APOBEC3A inh, PfG6PD inh, APOBEC3G inh, Neddyl block)
CCOc1ccc(CCNC(=O)c2ccc(Oc3ccccc3)cc2)cc1OCC	none (no result: APOBEC3A inh, PfG6PD inh, APOBEC3G inh, Neddyl block)
CC(=O)/C=C\c1cn(-c2ncc(C(F)(F)F)cc2Cl)c2ccccc12	none
CC1(C)Oc2ccc3ccc(=O)oc3c2/C(=C/O)C1=O	Neddyl block 44.5 | Neddyl conf inactive
CCCCNC(=O)O[C@H]1CC[C@@]23CCCN2C(=O)CCC[C@H]3C1	none (no result: APOBEC3A inh, PfG6PD inh, APOBEC3G inh, Neddyl block)
Cc1cccn2c(=O)c3cc(C(=O)N4CCN(Cc5ccccc5)CC4)sc3nc12	Neddyl block 65.0 | Neddyl conf active
Cc1ccc(S(=O)(=O)c2n[nH]n3c2nc(=O)c2ccccc23)cc1	Neddyl block 40.0 | Neddyl conf inactive
Cc1cc(Nc2nc3c(c(=O)n(C)c(=O)n3C)n2C)n(-c2ccc(Cl)cc2)n1	Neddyl block 39.6 | Neddyl conf inactive
CN(CCCOC(=O)c1occ2ccccc12)C1CN(Cc2cn(Cc3ccccc3Cl)nn2)S(=O)(=O)C1 (stereo unspecified)	none (no result: APOBEC3A inh, PfG6PD inh, APOBEC3G inh, Neddyl block)
C[C@@H]1CCN(C2CC2)S(=O)(=O)c2ccc(N3CCC[C@@H]3CO)cc2O1	none (no result: APOBEC3A inh, PfG6PD inh, APOBEC3G inh, Neddyl block)
O=C(Nc1ccc(NC(=O)c2ccco2)cc1)c1ccco1	none
CCc1nc(Nc2ccc(N3CCN(C(C)=O)CC3)cc2)c2oc3ccccc3c2n1	Neddyl block 38.3 | Neddyl conf inactive
CCCCc1c(-c2ccccc2OC)ncn1Cc1ccc(C)cc1	none (no result: APOBEC3A inh, PfG6PD inh, APOBEC3G inh, Neddyl block)
COc1cccc(C(c2c(NC(=O)c3ccco3)sc(C)c2C)N2CCOCC2)c1 (stereo unspecified)	Neddyl block 43.3
Nc1ccccc1-n1cccc1	Neddyl block 40.5 | Neddyl conf inactive
Cc1cc2c(c(=O)o1)[C@@]1(C(=O)N(C)c3ccccc31)C1=C(CC(C)(C)CC1=O)O2	none (no result: APOBEC3A inh, PfG6PD inh, APOBEC3G inh, Neddyl block)
CC(C)(C)NC(=O)C(c1ccncc1)n1c(=O)c(-c2ccccc2)nc2ccccc21 (stereo unspecified)	Neddyl block 50.4 (not shown: APOBEC3A inh, PfG6PD inh, APOBEC3G inh)
COC(=O)C[C@H]1CC[C@H]2[C@H](COc3ccc(NS(=O)(=O)c4cccc(F)c4)cc3C(=O)N2C)O1	none (no result: APOBEC3A inh, PfG6PD inh, APOBEC3G inh, Neddyl block)
O=Cc1sc(N2CCOCC2)nc1-c1ccccc1	none (no result: NPR1 activator, PfG6PD inh, GC-B act, Neddyl block)
CS(=O)(=O)Nc1ccc(C2=NN(C(=O)c3ccco3)C(c3ccccc3F)C2)cc1 (stereo unspecified)	Neddyl block 47.9 | Neddyl conf inactive
CCCS(=O)(=O)Nc1c(C(=O)O)[nH]c2ccc(OC)cc12	none (not shown: Neddyl block)
CCOC(=O)[C@@]12CN(C(=O)OC(C)(C)C)CC=C1N(Cc1ccc(OC)cc1)C(=O)[C@H]2CC(=O)NCCCCc1ccccc1	none (no result: APOBEC3A inh, PfG6PD inh, APOBEC3G inh, Neddyl block)
CCC(=O)N1CCc2cc(S(=O)(=O)N3CCN(c4ccccc4)CC3)ccc21	none
Cc1ccc([C@H](C)NC(=O)C2=C(N)N(S(=O)(=O)c3ccc(C)cc3)C(C(=O)c3ccccc3)C2c2ccccc2Cl)cc1 (stereo partly specified)	none (no result: APOBEC3A inh, PfG6PD inh, APOBEC3G inh, Neddyl block)
Cc1cc(OCC(C)CN2CCC(C(O)(c3ccccc3)c3ccccc3)CC2)ccc1Br (stereo unspecified)	none (no result: APOBEC3A inh, PfG6PD inh, APOBEC3G inh, Neddyl block)
CC(C)Nc1ncnc2c1ncn2[C@H]1CN(Cc2ccco2)C[C@@H](CO)O1	none (no result: APOBEC3A inh, PfG6PD inh, APOBEC3G inh)
CCOc1ccc(S(=O)(=O)NCCC(=O)N(CC)CC(=O)Nc2c(F)cccc2F)cc1	none
CCOC(=O)c1cnc2ccc(OC)cc2c1Nc1ccc2c(c1)OCCO2	none
Cc1ccc(C(=O)N/C(=C/c2ccc(-c3ccc(Br)cc3)o2)C(=O)NC2CCS(=O)(=O)C2)cc1 (stereo unspecified)	Neddyl block 47.5 | Neddyl conf inactive
N#Cc1ncc(-c2ccc3c(c2)OCCOCCOCCOCCO3)nc1C#N	Neddyl block 37.9 | Neddyl conf inactive
O=C(N/N=C/c1ccc(N2CCOCC2)cc1)c1ccc(NS(=O)(=O)c2cccs2)cc1	none (not shown: Neddyl block)
O=C1N(CCCO)CCC12CCCCC2	none (no result: APOBEC3A inh, PfG6PD inh, APOBEC3G inh, Neddyl block)
O=C(Nc1nc2ncccn2c1-c1ccc(F)cc1)c1ccc(F)cc1	none (no result: APOBEC3A inh, PfG6PD inh, APOBEC3G inh, Neddyl block)
CC(=O)c1cc(-c2ccccc2)c(=O)n2c1CCC2	none (no result: APOBEC3A inh, PfG6PD inh, APOBEC3G inh, Neddyl block)
CCC1CCCCN1C(=O)c1cc2c(=O)n3cccc(C)c3nc2s1 (stereo unspecified)	Neddyl block 56.2 (no result: NPR1 activator, GC-B act) | Neddyl conf inactive
O=C(c1ccccc1)N1CCC(Oc2cccnc2)CC1	none (no result: APOBEC3A inh, PfG6PD inh, APOBEC3G inh, Neddyl block)
COCCNC(=O)/C(C#N)=C/c1c(N2CCN(c3ccc(OC)cc3)CC2)nc2c(C)cccn2c1=O	none

High-throughput results (PubChem)
